Screening results (PubChem BioAssay)
LEDGF integ inh – blocks HIV-1 LEDGF/p75-dependent DNA integration; inhibition, % at 3.7 µM; TR-FRET IN-LEDGF/p75 DNA integration, Eu/Cy5; AID 743269; actives 0.64% (n = 370,000);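 active = inhibition above the screen-wide mean plus 3 SD, cut at about 13% in these data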;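 also: signal is the Cy5 over europium emission ratio at 671 and 618 nm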
ABHD5-PLIN5 inh – blocks binding of human ABHD5 to perilipin-5; Q00G26+Q8WTS1; actives 0.78% (n = 360,000); inhibition, % at 4 µM; Split G. princeps luciferase complementation, luminescence, 4 h;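 active = inhibition above the mean inhibition across every tested compound plus 3 SD, cut at about 22% in these data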
Target sequence (Q00G26 whole entry, looked up): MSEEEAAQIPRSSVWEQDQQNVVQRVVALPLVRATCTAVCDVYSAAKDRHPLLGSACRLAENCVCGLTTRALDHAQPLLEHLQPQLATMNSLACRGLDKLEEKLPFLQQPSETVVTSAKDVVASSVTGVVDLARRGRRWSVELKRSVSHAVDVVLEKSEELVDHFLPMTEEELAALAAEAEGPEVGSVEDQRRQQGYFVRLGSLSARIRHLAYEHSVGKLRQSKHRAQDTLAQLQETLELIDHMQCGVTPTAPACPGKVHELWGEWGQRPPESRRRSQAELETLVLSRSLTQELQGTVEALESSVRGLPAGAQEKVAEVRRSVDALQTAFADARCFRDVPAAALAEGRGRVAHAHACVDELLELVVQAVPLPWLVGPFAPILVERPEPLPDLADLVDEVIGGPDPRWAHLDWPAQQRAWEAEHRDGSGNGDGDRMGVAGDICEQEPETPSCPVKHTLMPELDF
Target sequence (Q8WTS1 whole entry, looked up): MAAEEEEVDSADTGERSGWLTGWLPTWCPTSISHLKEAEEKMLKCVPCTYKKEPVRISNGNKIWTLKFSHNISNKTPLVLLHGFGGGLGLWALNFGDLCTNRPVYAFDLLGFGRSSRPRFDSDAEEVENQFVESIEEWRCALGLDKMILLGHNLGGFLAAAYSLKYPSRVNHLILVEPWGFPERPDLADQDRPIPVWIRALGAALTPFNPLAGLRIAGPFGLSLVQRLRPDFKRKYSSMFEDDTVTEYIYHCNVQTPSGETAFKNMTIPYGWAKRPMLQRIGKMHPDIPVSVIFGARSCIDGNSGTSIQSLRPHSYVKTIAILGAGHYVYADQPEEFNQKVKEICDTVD
rCAG binder – molecules binding r(CAG) RNA repeats. r(CAG) RNA repeat, TO-PRO-1 dye displacement fluorescence. inhibition, % at 3 µM. actives 1.3% (n = 370,000). AID 651821;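 active = inhibition above the plate cutoff, the mean of all test compounds on that plate plus 3 SD, cut at about 35% in these data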;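 also: higher means more dye released from RNA so lower well fluorescence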
UHRF1 MBD2 ctr – human UHRF1 methylated DNA binding inhibitors; UHRF1 binding to methylated oligo, TR-FRET; actives 0.75% (n = 370,000); AID 687016; Q96T88; inhibition, % at 4.4 µM; in the data active = inhibition above about 21%;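 also: UHRF1 SRA domain binding a hemimethylated CpG hairpin DNA probe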
PRMT1 FP inh – blocks human protein arginine methyltransferase 1; Q99873; recombinant PRMT1, activity-based probe fluorescence polarization; inhibition, % at 2.79 µM; actives 1.3% (n = 370,000); AID 652257;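 active = inhibition above about 21% made by adding two undisclosed values, limit read from the data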
MBD2 inh – inhibitors of human MBD2 binding to methylated oligonucleotide; actives 0.31% (n = 370,000); inhibition, % at 4.4 µM; Q9UBB5; TR-FRET; in the data active = inhibition above about 13%
rCAG binder conf – r(CAG) RNA repeat binding, confirmation; shares compounds with rCAG binder; TO-PRO-1 dye displacement fluorescence; inhibition, % at 3 µM; actives 70% (n = 4,300); AID 652065;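 active = inhibition above a per-plate cutoff, the mean inhibition of sample wells plus 3 SD, cut at about 35% in these data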;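 also: loss of TO-PRO-1 fluorescence as compound displaces dye from 1x1 AA loop RNA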
dCAG dye counter – DNA CAG dye complex inhibition counter-screen | shares compounds with rCAG binder | d(CAG) DNA oligo TO-PRO-1 dye displacement, fluorescence | inhibition, % at 3 µM | actives 94% (n = 4,300);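 active = inhibition above its plate's cutoff, the mean test-well inhibition plus 3 SD, cut at about 4.8% in these data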;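 also: hits displace the dye from DNA and so lower well fluorescence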
Numbers stand for hits; . = inactive; / = no result shown. A selection: hits, their analogues and other compounds. The true share with any hit is near 4.1%.

SMILES | LEDGF integ inh | ABHD5-PLIN5 inh | rCAG binder | UHRF1 MBD2 ctr | PRMT1 FP inh | MBD2 inh | rCAG binder conf | dCAG dye counter
CCOc1ccc(S(=O)(=O)N2CCNC(=O)C2)cc1 | . | . | 54 | . | . | . | . | .
COC(=O)c1sc(NC(=O)C2CCCCC2C(=O)O)c(C(=O)OC)c1C (configuration not stated) | . | . | 39 | . | . | . | 44 | 9.0
COc1ccccc1NC(=O)c1cc2cc(Br)ccc2cc1O | . | . | 71 | . | . | . | 49 | 25
COc1cc(-c2nnc(SCC(=O)N3C(C)CCCC3C)o2)cc(OC)c1OC (configuration not stated) | . | / | . | . | . | . | / | /
COC(=O)c1ccc(COc2ccccc2/C=C/C(=O)c2ccc(OCC(=O)O)cc2)cc1 | . | . | 56.0 | . | . | . | 64.3 | 23.8
CCc1nnc(NS(=O)(=O)c2ccc(N=Cc3c(C)[nH]n(-c4ccc(Cl)cc4)c3=O)cc2)s1 | . | . | 49 | . | . | . | 84 | 59
O=C(O)CC1S/C(=N/N=C/c2ccc(-c3ccc(Cl)cc3[N+](=O)[O-])o2)NC1=O (configuration not stated) | . | . | 43 | . | . | . | . | 6.6
CCCCCCCCN1CCS(=O)(=O)N(Cc2ccccc2)C(C(=O)OC)C1 (configuration not stated) | . | / | . | . | . | . | / | /
CC[C@@H]1C=C(C(=O)O)[C@H](c2ccc(Cl)c(Cl)c2)N1S(=O)(=O)c1ccc(C)cc1 | . | . | 46 | . | . | . | 41 | 12
CC(/C=C1\SC(=S)N(CCC(=O)Nc2ccc(O)cc2)C1=O)=C\c1ccccc1 | . | . | . | . | . | . | / | /
CCc1nnc(NS(=O)(=O)c2ccc(NC(=S)NC(=O)/C=C/c3ccccc3)cc2)s1 | . | . | 86.7 | . | . | . | 84.6 | 50.1
C#CCOCCOCCOCCNc1nc(N2CCN(C(=O)CCCCCCCCCCNC(=O)[C@@H](CCC(=O)O)n3cc(CCCCCN)nn3)CC2)nc(N2CCN(C(=O)CCCCCCCCCCNC(=O)[C@@H](CCC(=O)O)n3cc(CCCCCN)nn3)CC2)n1 | . | . | . | . | . | . | / | /
COC(=O)C1CCCN(C(=O)C2CCN(S(=O)(=O)c3cccs3)CC2)C1 (configuration not stated) | . | / | . | . | . | . | / | /
COc1cc(C=Nn2c(-c3ccccc3F)n[nH]c2=S)ccc1OCc1ccccc1 | . | / | 53 | . | . | . | 48 | 12
Cc1ccc(S(=O)(=O)N2[C@@H](c3ccc(F)cc3)C(C(=O)O)=CC[C@H]2c2cccc(Cl)c2)cc1 | . | . | . | . | . | . | / | /
COc1ccc(-c2csc(NC(=O)Cc3cccc4ccccc34)c2C(=O)O)cc1 | . | . | 61.4 | . | . | . | 54.4 | 17.4
CC(C)(C)c1ccc(NC(=O)COC(=O)c2ccc(NS(=O)(=O)c3ccc(F)c(F)c3)cc2)cc1 | . | . | 70.1 | . | . | . | 66.8 | 24.1
Nc1[nH]c(C(=O)c2ccc(Br)cc2)c(-c2ccccc2Cl)c1C(=O)NCCc1c[nH]c2ccccc12 | . | / | . | . | . | . | / | /
CCc1nnc(NS(=O)(=O)c2ccc(NC(=S)NC(=O)c3ccc(Br)cc3)cc2)s1 | . | . | 83.4 | . | . | . | 79.9 | 49.0
Cc1cc(Cl)nc(Cl)c1C(=O)NCCc1ccccc1 | . | . | . | . | . | . | / | /
COc1cc(C=Nn2c(-c3cc(-c4ccccc4)n[nH]3)n[nH]c2=S)ccc1OC(C)=O | . | / | 58 | . | 33 | . | 44 | 13
COc1ccc(-c2ccc(NS(=O)(=O)c3cc([N+](=O)[O-])c(C)c([N+](=O)[O-])c3)cc2)nn1 | . | . | 55.5 | . | . | . | 42.5 | 15.1
Cc1ccc(-c2n[nH]c3c2C(c2cccc(O)c2)N(c2ccc(C(=O)O)cc2)C3=O)cc1 (configuration not stated) | . | . | . | . | . | . | / | /
Cc1ccc(-n2c(SCC(=O)Nc3ccc(S(=O)(=O)Nc4nccs4)cc3)nnc2-c2cccs2)cc1 | . | / | 71 | . | . | . | 67 | 25
Nc1c(C=C2C=CC(=O)C=C2)c(=O)nc2snc(SCc3ccccc3)n12 | . | . | 51.7 | . | . | . | 49.7 | 16.4
Cc1ccc(C(=O)NCCN(C)C)c(C)c1 | . | . | . | . | . | . | / | /
